From PubChem BioAssay (Tox21)
Records with an inconclusive call do not appear. Calls of active or inactive are those of the source. Unless noted, the call rests on the fitted dose curve; in most records, active means well fitted curve in the direction sought with a large enough effect in the repeat runs; inconclusive means weak or mixed curves; inactive means no such curve, though single readings can be large; an effect the other way counts as inactive or inconclusive.

How the values were obtained:
[1] = qHTS assay to identify small molecule antagonists of the estrogen related receptor (ERR) signaling pathway from Tox21 library - cell viability counter screen (AID 1224834); further: nearly all actives have a fitted effect of over 30% in size
Procedure, shortened: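 In this quantitative HTS format, ERR cells receive compounds in DMSO and are incubated for 17.5 h at 37 C. Live-cell protease activity is then detected with CellTiter-Fluor.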

[2] = target: Luciferin 4-monooxygenase (Photinus pyralis) (UniProt P08659); experiment: qHTS assay to identify small molecule inhibitors of firefly luciferase (AID 1224835); further: nearly all actives have a fitted effect of over 25% in size
Procedure, shortened: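 Inhibition of purified Photinus luciferase is measured by luminescence. Substrate levels (D-luciferin, ATP) sit at their KM values. Each compound is tested in a concentration series.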

[3] = qHTS assay to identify small molecule agonists of the constitutive androstane receptor (CAR) signaling pathway - cell viability counter screen (AID 1224836); further: nearly all actives have a fitted effect of over 45% in size
Procedure, shortened: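 Compound titrations (15 concentrations) went onto HepG2-CYP2B6-hCAR cells 4 h after seeding, alongside PK11195 at a final 0.75 uM; a 23 h, 37 C/5% CO2 incubation preceded CellTiter-Fluor viability measurement.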

[4] = qHTS assay to identify small molecule antagonists of the constitutive androstane receptor (CAR) signaling pathway - cell viability counter screen (AID 1224837); further: nearly all actives have a fitted effect of over 45% in size
Procedure, shortened: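 In quantitative HTS format, compounds at 15 concentrations were applied to HepG2 cells double-transfected with hCAR and CYP2B6-2.2kb under 50 nM CITCO stimulation; live-cell protease activity was read after 23 hr via CellTiter-Fluor.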

[5] = target: Nuclear receptor subfamily 1 group I member 3 (Homo sapiens) (UniProt Q14994); experiment: qHTS assay to identify small molecule antagonists of the constitutive androstane receptor (CAR) signaling pathway (AID 1224838); further: nearly all actives have a fitted effect of over 40% in size
Procedure, shortened: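 CITCO-stimulated (50 nM final) HepG2 cells stably transfected with hCAR and CYP2B6-2.2kb luciferase were exposed to compounds at 15 concentrations for 24 h at 37 C/5% CO2. A luciferase reagent was added and luminescence recorded after 30 min.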

[6] = target: Nuclear receptor subfamily 1 group I member 3 (Homo sapiens) (UniProt Q14994); experiment: qHTS assay to identify small molecule agonists of the constitutive androstane receptor (CAR) signaling pathway (AID 1224839);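 further: HepG2 cells stably carrying human CAR and a CYP2B6 luciferase reporter; nearly all actives have a fitted effect of over 15% in size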
Procedure, shortened: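 In this screen, CAR-driven CYP2B6 promoter activity is measured by luminescence in HepG2-CYP2B6-hCAR cells after 24 h with test compounds and 0.75 uM PK11195 (final concentration).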

[7] = qHTS assay to identify small molecule antagonists of the estrogen related receptor signaling pathway with the pleiotropic PPARgamma coactivator (PGC) from Tox21 10K library - cell viability counter screen (AID 1224840; active means well fitted cell-killing curve with a large enough effect in the repeat runs, not every such curve was filed as active; further: nearly all actives have a fitted effect of over 40% in size)
Procedure, shortened: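 Viability counter screen, PGC/ERR cells: 17.5 h compound exposure at 37 C, CellTiter-Fluor fluorescence endpoint.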

[8] = target: Thyrotropin receptor (Homo sapiens) (UniProt P16473); experiment: qHTS assay to identify small molecule agonists of the thyroid stimulating hormone receptor (TSHR) signaling pathway (AID 1224843; calls by dose curve; further: nearly all actives have a fitted effect of over 45% in size)
Procedure, shortened: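 A cell-based cAMP HTRF format was run in TSHR-transfected HEK293 cells, 800 per well. Treatment: 30 min, room temperature. Detection: 1 h with labelled cAMP and anti-cAMP cryptate. Concentration-response over 15 points, three replicates.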

[9] = qHTS assay to identify small molecule agonists of the hypoxia (HIF-1) signaling pathway - cell viability counter screen (AID 1224844; calls by dose curve; further: nearly all actives have a fitted effect of over 50% in size)
Procedure, shortened: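 Same wells as the HIF-1 reporter screen; ME-180 cells carrying HRE-bla, 17 hr treatment at 37C; CellTiter-Glo luminescence read after 30 min at room temperature.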

[10] = qHTS assay to identify small molecule agonists of the hypoxia (HIF-1) signaling pathway (AID 1224846; active means well fitted activation curve with a large enough effect in the signal ratio in the repeat runs, not every such curve was filed as active; the % refers to the signal ratio)
Procedure, shortened: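 In ME-180 cells bearing an HRE-bla construct, 17 h treatment with DMSO-dissolved compounds at 37C was followed by CCF4-AM loading to quantify reporter induction.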

[11] = qHTS assay to identify small molecule agonists of H2AX - cell viability counter screen (AID 1224847; calls by dose curve; further: top concentration of the series differs between compounds; nearly all actives have a fitted effect of over 30% in size)
Procedure, shortened: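 Read-out: CellTiter-Glo luminescence, 30 min RT. Cells: wild-type CHO-K1, 1000/well, 10% FBS, plated overnight at 37C. Treatment: 15 concentrations, 3 hr, 37C, 0.76% DMSO.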

[12] = qHTS RealTime-Glo MT Cell Viability Assay in HepG2 cells - 24 hour (AID 1224867); further: nearly all actives have a fitted effect of over 50% in size
Procedure, shortened: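 Cells + NanoLuc/prosubstrate dispensed (600 cells/well) → 5 h at 37 C/5% CO2 → compounds in DMSO transferred → 40 h incubation at 37 C, luminescence read at 0, 8, 16, 24, 32, 40 h.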

[13] = qHTS RealTime-Glo MT Cell Viability Assay in HEK293 cells - 32 hour (AID 1224868); further: top concentration of the series differs between compounds; nearly all actives have a fitted effect of over 50% in size
Procedure, shortened: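 Tox21 10K qHTS, HEK293, 600 cells/well, RealTime-Glo reagent co-dispensed with cells; 5 h preincubation, compound by pintool, 37 C, luminescence at 0–40 h.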

[14] = A CellTox Green Cytotoxicity Assay to monitor cytotoxicity in HEK293 cells - 0 hour (AID 1224869); further: nearly all actives have a fitted effect of over 50% in size
Procedure, shortened: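 Homogeneous no-lysis format: HEK293 cell suspension mixed with CellTox Green reagent, seeded, incubated 5 h at 37 C/5% CO2, then dosed by pintool with compound in DMSO.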

[15] = qHTS RealTime-Glo MT Cell Viability Assay in HepG2 cells - 40 hour (AID 1224870); further: nearly all actives have a fitted effect of over 50% in size
Procedure, shortened: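 Real-time viability: cells seeded at 600 per well together with NanoLuc and cell-permeant prosubstrate, compounds added after 5 h incubation. Luminescence tracked at 0, 8, 16, 24, 32 and 40 h of exposure.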

[16] = qHTS assay to identify small molecule antagonists of the estrogen related receptor signaling pathway with the pleiotropic PPARgamma coactivator (PGC) from Tox21 10K library (AID 1224841; call rule not given here)
Procedure, shortened: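 In the PGC/ERR line, DMSO solutions of test chemicals are pin-delivered to 2,000 cells/well six hours after dispensing. Following eighteen hours' incubation, One-Glo reagent is added and luminescence recorded.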

[17] = qHTS assay to identify small molecule agonists of H2AX (AID 1224845; active means well fitted activation curve with a large enough effect in the signal ratio in the repeat runs, not every such curve was filed as active; the % refers to the signal ratio)
Procedure, shortened: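 Phospho-H2AX Ser139 measured by HTRF (ex 320 nm; em 665 and 620 nm) after 24 hr antibody incubation. Compounds, 15 concentrations, 0.76% DMSO, were applied to CHO-K1 cells for 3hr at 37C before lysis.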

[18] = qHTS assay to identify small molecule antagonists of the estrogen related receptor (ERR) signaling pathway from Tox21 library (AID 1224848); further: nearly all actives have a fitted effect of over 50% in size
Procedure, shortened: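 ERR cell line, 2,000 cells/well. 6 h settle, then compound (DMSO) added; 18 h at 37 C; ONE-Glo luminescence after 30 min RT.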

[19] = qHTS assay to identify small molecule agonists of the estrogen related receptor (ERR) signaling pathway from Tox21 library (AID 1224849; calls by dose curve; further: nearly all actives have a fitted effect of over 15% in size); details: ERR reporter cell line, ONE-Glo luciferase, 18 h; at 92.4 µM (top of the series) unless noted
Procedure, shortened: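 Reporter cells (ERR, NTP source) treated with Tox21 10K compounds 18 h, 37 C. Readout: ONE-Glo luminescence, 30 min RT.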

[20] = qHTS assay to identify small molecule agonists of the estrogen related receptor signaling pathway with the pleiotropic PPARgamma coactivator (PGC) from Tox21 10K library (AID 1224842); further: nearly all actives have a fitted effect of over 15% in size
Procedure, shortened: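 Luminescence from One-Glo (30 min, room temperature) measured after PGC/ERR cells had 18 h at 37 C with pinned compound (23 nL in DMSO). Cells had been seeded at 2,000 per well and pre-incubated 6 h.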
On the % scale 0 is the no-effect control and ±100 the full control effect.

Chain of Nuclear receptor subfamily 1 group I member 3 (Homo sapiens) (Q14994 whole entry, looked up): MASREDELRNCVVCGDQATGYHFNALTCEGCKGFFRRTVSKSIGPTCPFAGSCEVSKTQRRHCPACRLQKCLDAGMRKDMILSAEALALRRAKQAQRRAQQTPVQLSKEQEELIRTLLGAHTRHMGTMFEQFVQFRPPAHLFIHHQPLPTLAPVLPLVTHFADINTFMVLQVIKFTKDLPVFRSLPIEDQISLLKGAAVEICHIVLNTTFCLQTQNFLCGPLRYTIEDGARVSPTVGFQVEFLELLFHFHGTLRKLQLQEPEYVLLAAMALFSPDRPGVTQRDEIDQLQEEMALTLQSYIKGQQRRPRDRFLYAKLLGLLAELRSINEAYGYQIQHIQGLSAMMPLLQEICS
Chain of Luciferin 4-monooxygenase (Photinus pyralis) (P08659 whole entry, looked up): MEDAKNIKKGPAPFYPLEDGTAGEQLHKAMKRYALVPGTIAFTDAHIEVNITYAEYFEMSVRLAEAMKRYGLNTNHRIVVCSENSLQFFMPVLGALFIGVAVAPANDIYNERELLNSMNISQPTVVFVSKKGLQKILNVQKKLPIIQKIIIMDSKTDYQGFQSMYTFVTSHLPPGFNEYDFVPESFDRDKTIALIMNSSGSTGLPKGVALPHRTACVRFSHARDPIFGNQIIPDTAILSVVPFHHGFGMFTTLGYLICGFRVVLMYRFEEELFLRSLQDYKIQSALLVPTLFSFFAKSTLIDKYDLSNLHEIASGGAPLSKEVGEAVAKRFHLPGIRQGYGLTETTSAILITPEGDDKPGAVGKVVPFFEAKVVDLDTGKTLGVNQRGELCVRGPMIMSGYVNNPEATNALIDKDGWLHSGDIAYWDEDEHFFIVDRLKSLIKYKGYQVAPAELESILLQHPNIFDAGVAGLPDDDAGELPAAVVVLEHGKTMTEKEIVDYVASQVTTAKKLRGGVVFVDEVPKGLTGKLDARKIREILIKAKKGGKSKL
Chain of Thyrotropin receptor (Homo sapiens) (P16473 whole entry, looked up): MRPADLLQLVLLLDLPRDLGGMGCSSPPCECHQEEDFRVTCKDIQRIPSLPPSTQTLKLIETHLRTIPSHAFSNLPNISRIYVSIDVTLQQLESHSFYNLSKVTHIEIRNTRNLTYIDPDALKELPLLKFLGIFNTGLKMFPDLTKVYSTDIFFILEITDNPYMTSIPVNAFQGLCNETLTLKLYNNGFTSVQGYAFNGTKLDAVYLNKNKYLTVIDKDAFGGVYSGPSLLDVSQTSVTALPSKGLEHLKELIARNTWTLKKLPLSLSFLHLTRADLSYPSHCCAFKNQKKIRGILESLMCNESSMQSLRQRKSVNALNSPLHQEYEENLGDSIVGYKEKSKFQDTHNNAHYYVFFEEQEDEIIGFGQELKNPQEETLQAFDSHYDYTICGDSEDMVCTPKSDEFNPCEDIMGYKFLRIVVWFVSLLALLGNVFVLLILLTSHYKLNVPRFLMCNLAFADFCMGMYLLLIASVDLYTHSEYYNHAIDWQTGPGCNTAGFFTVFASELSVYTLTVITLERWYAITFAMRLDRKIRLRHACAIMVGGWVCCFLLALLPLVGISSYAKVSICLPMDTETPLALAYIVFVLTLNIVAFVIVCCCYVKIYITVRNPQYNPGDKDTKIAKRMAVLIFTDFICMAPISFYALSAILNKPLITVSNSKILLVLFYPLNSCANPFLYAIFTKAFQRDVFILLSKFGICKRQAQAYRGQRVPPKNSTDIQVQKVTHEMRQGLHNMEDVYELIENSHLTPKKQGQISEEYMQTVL

COS(=O)(=O)C(F)(F)F
inactive: Potency [1] | Potency [2] | Potency [3] | Potency [4] | Potency [5] | Potency [6] | Potency [7] | Potency [8] | Potency [9] | Potency [10] | Potency [11] | Potency [12] | Potency [13] | Potency [14] | Potency [15]

CCCCOC(=O)CCCCCCCC(=O)OCCCC
inactive: Potency [1] | Potency [2] | Potency [3] | Potency [4] | Potency [5] | Potency [6] | Potency [7] | Potency [16] | Potency [8] | Potency [9] | Potency [17] | Potency [10] | Potency [11] | Potency [18] | activity change, positive = activation [19] 2.99% | Potency [12] | Potency [13] | Potency [14] | Potency [15]

CCCCCCCC/C=C\CCCCCCCC(=O)OCC
inactive: Potency [1] | Potency [2] | Potency [3] | Potency [4] | Potency [5] | Potency [6] | Potency [7] | Potency [16] | Potency [20] | Potency [8] | Potency [9] | Potency [17] | Potency [10] | Potency [11] | Potency [18] | activity change, positive = activation [19] -11.5% | Potency [12] | Potency [13] | Potency [14] | Potency [15]

COCC(C)OC(C)=O (stereo unspecified)
inactive: Potency [1] | Potency [2] | Potency [3] | Potency [4] | Potency [5] | Potency [6] | Potency [7] | Potency [9] | Potency [17] | Potency [10] | Potency [11] | Potency [12] | Potency [13] | Potency [14] | Potency [15]

CCC(Cl)CCC(Cl)C(Cl)CC(Cl)C(Cl)C(Cl)CCl (stereo unspecified)
inactive: Potency [1] | Potency [2] | Potency [3] | Potency [4] | Potency [5] | Potency [6] | Potency [7] | Potency [8] | Potency [9] | Potency [10] | Potency [11] | Potency [18] | activity change, positive = activation [19] 0.0481% | Potency [12] | Potency [13] | Potency [14] | Potency [15]

CCC(=O)O[C@]1(C(=O)CCl)[C@@H](C)C[C@H]2[C@@H]3CCC4=CC(=O)C=C[C@]4(C)[C@@]3(F)[C@@H](O)C[C@@]21C
inactive: Potency [1] | Potency [2] | Potency [3] | Potency [4] | Potency [5] | Potency [6] | Potency [7] | Potency [16] | Potency [20] | Potency [8] | Potency [17] | Potency [10] | Potency [11] | activity change, positive = activation [19] -18.7% [at 42.5 µM] | Potency [14] | Potency [15]

Nc1cc(C(=O)O)c(O)c(S(=O)(=O)O)c1
inactive: Potency [1] | Potency [2] | Potency [3] | Potency [4] | Potency [5] | Potency [6] | Potency [7] | Potency [16] | Potency [20] | Potency [8] | Potency [9] | Potency [10] | Potency [11] | Potency [18] | activity change, positive = activation [19] 7.51% | Potency [12] | Potency [13] | Potency [14] | Potency [15]

CCCCCCCCCCO[C@@H]1O[C@H](CO)[C@@H](O)[C@H](O)[C@H]1O
inactive: Potency [1] | Potency [2] | Potency [3] | Potency [4] | Potency [5] | Potency [6] | Potency [7] | Potency [9] | Potency [17] | Potency [10] | Potency [11] | Potency [12] | Potency [14] | Potency [15]

O=C(NCCO[N+](=O)[O-])c1cccnc1
inactive: Potency [1] | Potency [2] | Potency [3] | Potency [4] | Potency [5] | Potency [6] | Potency [7] | Potency [8] | Potency [10] | Potency [11] | Potency [12] | Potency [13] | Potency [14] | Potency [15]

CCN(CC)CCNC(=O)c1cc(Br)c(N)cc1OC
inactive: Potency [1] | Potency [2] | Potency [3] | Potency [4] | Potency [5] | Potency [6] | Potency [7] | Potency [16] | Potency [20] | Potency [8] | Potency [17] | Potency [11] | Potency [18] | activity change, positive = activation [19] 3.9% [at 42.5 µM] | Potency [12] | Potency [13] | Potency [14] | Potency [15]

CN(C)CCN(Cc1ccsc1)c1ccccn1
inactive: Potency [1] | Potency [2] | Potency [3] | Potency [4] | Potency [5] | Potency [6] | Potency [7] | Potency [9] | Potency [17] | Potency [10] | Potency [11] | Potency [12] | Potency [13] | Potency [14] | Potency [15]

COCCCN1CCC(NC(=O)c2cc(Cl)c(N)c3c2OCC3)CC1
inactive: Potency [1] | Potency [2] | Potency [3] | Potency [4] | Potency [5] | Potency [6] | Potency [7] | Potency [16] | Potency [20] | Potency [8] | Potency [9] | Potency [17] | Potency [10] | Potency [11] | Potency [18] | activity change, positive = activation [19] 5.44% [at 42.5 µM] | Potency [12] | Potency [13] | Potency [14] | Potency [15]

C[N+]1(C)CCC(OC(=O)C(O)(c2ccccc2)C2CCCC2)C1 (stereo unspecified)
inactive: Potency [1] | Potency [2] | Potency [3] | Potency [4] | Potency [5] | Potency [6] | Potency [7] | Potency [8] | Potency [9] | Potency [11] | Potency [12] | Potency [13] | Potency [15]

CCCCCCCN
inactive: Potency [1] | Potency [2] | Potency [3] | Potency [4] | Potency [5] | Potency [6] | Potency [7] | Potency [8] | Potency [9] | Potency [17] | Potency [10] | Potency [11] | Potency [12] | Potency [13] | Potency [14] | Potency [15]
